# An excerpt weighted towards active compounds, which were near 10% of everything screened.
# Six1-Eya2 inh: qHTS Assay for Inhibitors of the Six1/Eya2 Interaction. activity change, % (concentration not given with the values). 360,000 tested, 0.56% active. AlphaScreen GST-Six1/His-Eya2 binding, biochemical; active compounds read low; in the data active = activity change below about -65%; inconclusive = mostly about -30% to -63%; also: % is scaled to controls: 0 for no effect and ±100 for the full control effect
#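 Compounds are tested against tagged Six1 and Eya2 proteins bridged by glutathione donor and nickel acceptor beads; after a one-hour incubation at 37 °C without light, AlphaScreen emission is recorded.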
# CtBP-E1A blk: qHTS Assay for Inhibitors of the CtBP/E1A Interaction. CtBP / adenovirus E1A interaction (AlphaScreen). AlphaScreen GST-E1A/His-CtBP binding, 1536-well; active compounds read low. activity change, % (concentration not given with the values). 340,000 tested, 0.49% active; in the data active = activity change below about -65%; inconclusive = mostly about -30% to -63%; also: % is scaled to controls: 0 for no effect and ±100 for the full control effect
#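 Homogeneous bead-based format: GST-tagged E1A captured on glutathione donor beads, His-tagged CtBP on nickel acceptor beads; compounds precede bead addition by 2 h at 37 °C.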
# G9a inh: qHTS Assay for Inhibitors of Histone Lysine Methyltransferase G9a | Potency, µM (highest dose often 102 µM), inactives show at the top dose activity, negative = inhibition, most hits filed as inhibitors | G9a H3K9 monomethylation, AlphaScreen, 2 h | 350,000 tested, 8.8% active; also: potency is read from the fitted curve at half-maximal effect; % is scaled to controls: 0 for no effect and ±100 for the full control effect; nearly all actives have a fitted effect of over 75% in size
#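 AlphaScreen read-out: biotin-H3K9 peptide (500 nM) methylation by 20 nM enzyme with 20 uM SAM, 2 h at room temperature after 15 min compound preincubation; anti-monomethyl H3K9 antibody plus donor/acceptor beads, 10 min dark.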
# HP1b binding inh: HTS for Inhibitors of HP1-beta Chromodomain Interactions with Methylated Histone Tails. Potency, µM (titrated, usually from 114 µM), for the others: at the top dose activity change, negative = inhibition, actives largely listed as inhibitors. AID 540317, 2011. AlphaScreen HP1-beta / biotin-H3K9me3 peptide binding. 390,000 tested, 0.56% active. Chromobox protein homolog 1 (Homo sapiens), P83916; also: potency is read from the fitted curve at half-maximal effect; nearly all actives have a fitted effect of over 70% in size
#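 Compound inhibition of the preformed complex between 50 nM HP1-beta and 50 nM biotinylated H3K9me3 peptide was read by AlphaScreen. Buffer was PBS pH 7.4 with 0.01% Tween-20. Incubations ran 30 min at room temperature, with 10 ug/mL donor/acceptor beads.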
# JMJD2A Tudor inh: qHTS Assay for Inhibitors of JMJD2A-Tudor Domain | AlphaScreen JMJD2A-Tudor / H3K4me3 peptide binding | Potency, µM (highest dose often 114 µM), without a hit: at the top dose activity change, negative = inhibition, usual class: inhibitors | 390,000 tested, 4.4% active | AID 504339, 2011; also: potency is read from the fitted curve at half-maximal effect; % is scaled to controls: 0 for no effect and ±100 for the full control effect; nearly all actives have a fitted effect of over 50% in size
# Target sequence (O75164 whole entry, looked up, the tested form may be a part): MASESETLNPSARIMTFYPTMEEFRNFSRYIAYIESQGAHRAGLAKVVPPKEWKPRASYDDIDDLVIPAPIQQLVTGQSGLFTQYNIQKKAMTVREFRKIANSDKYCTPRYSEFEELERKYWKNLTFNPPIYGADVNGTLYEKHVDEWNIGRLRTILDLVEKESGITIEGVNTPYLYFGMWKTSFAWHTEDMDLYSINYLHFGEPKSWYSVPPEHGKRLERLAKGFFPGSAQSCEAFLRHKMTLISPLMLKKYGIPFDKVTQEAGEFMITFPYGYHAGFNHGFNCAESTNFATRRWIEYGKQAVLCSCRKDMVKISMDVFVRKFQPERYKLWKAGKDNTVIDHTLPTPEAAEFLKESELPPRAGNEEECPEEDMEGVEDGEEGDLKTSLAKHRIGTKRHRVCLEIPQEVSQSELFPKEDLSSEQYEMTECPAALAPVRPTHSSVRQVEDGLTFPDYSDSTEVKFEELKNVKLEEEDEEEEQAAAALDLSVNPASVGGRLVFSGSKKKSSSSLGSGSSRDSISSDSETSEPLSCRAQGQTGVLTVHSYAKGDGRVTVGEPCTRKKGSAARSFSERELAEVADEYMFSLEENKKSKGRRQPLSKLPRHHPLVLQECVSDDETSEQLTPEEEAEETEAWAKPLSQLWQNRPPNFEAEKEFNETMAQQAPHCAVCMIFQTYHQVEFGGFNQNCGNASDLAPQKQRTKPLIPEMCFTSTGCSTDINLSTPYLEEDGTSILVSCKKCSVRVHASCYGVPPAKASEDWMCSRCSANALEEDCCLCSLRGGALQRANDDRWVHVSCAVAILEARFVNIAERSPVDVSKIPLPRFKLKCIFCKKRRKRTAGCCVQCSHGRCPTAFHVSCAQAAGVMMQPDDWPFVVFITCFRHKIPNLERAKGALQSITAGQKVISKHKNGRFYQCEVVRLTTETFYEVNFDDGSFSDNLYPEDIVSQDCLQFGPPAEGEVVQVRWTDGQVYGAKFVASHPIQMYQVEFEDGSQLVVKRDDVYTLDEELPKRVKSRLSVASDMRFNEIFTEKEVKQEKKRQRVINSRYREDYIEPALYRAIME
# BAZ2B inh: qHTS Assay for Inhibitors of BAZ2B; Bromodomain adjacent to zinc finger domain protein 2B (Homo sapiens), Q9UIF8; AlphaScreen BAZ2B-H3K14Ac peptide displacement; Potency, µM (series often up to 114 µM), without a hit: at the top dose activity change, negative = inhibition, most hits filed as inhibitors; 360,000 tested, 4.4% active; also: potency is read from the fitted curve at half-maximal effect; % is scaled to controls: 0 for no effect and ±100 for the full control effect; nearly all actives have a fitted effect of over 60% in size
#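 In this displacement format the biotinylated H3(5-23) peptide acetylated at Lys14 serves as ligand at 50 nM, with BAZ2B at 50 nM in PBS pH 7.4 containing 0.01% Tween-20. Donor and acceptor beads are 10 ug/mL final.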
# Numbers without * were called inactive; u = inconclusive; x = no result shown; ! = a repeat was not active; [ ] = remark or other dose. Unless noted, calls follow the shape of the dose curve; as a rule, active = well fitted inhibition curve with a large enough effect; inconclusive = small, poorly fitted or top-dose-only effect; inactive = no such curve, though single readings can be large or run the other way.
SMILES,Six1-Eya2 inh,CtBP-E1A blk,G9a inh,HP1b binding inh,JMJD2A Tudor inh,BAZ2B inh
COCCn1c(C)cc(O)c(C(c2ccccc2OC)N2CCCCC2)c1=O (stereo unspecified),x,x,6%[59 µM],33%[57 µM],-12%,1%
CCSc1nnc(NC(=O)CN2C(=O)N(C)C3(CCCCC3)C2=O)s1,2,-2,u,10%,-15%,1%
COc1ccc(OC)c([C@@H]2Nc3ccc(C(=O)O)cc3[C@@H]3C=CC[C@@H]32)c1,x,x,u,0%,u,-25%
CCC(C)C1=CC(=Nc2c(C)n(C)n(-c3ccccc3)c2=O)C=C(C(C)CC)C1=O (stereo unspecified),-5,2,u,-20%,u,3.5µM*
C=C[C@@]1(C)C[C@H](OC(=O)CSC(C)(C)CNC(=O)[C@@H](N)C(C)C)[C@@]2(C)C(C)CC[C@@]3(CCC(=O)[C@@H]32)[C@H](C)[C@H]1O (stereo partly specified),x,x,0%[12.7 µM],x,x,x
CC(=O)N1N=C2/C(=C/c3ccccc3)CCCC2C1c1ccccc1 (stereo unspecified),0,-3,x,-8%,u,-22%
CCc1ccccc1NC(=O)CCS(=O)(=O)c1ccc(C)cc1,-6,1,13%[2.33 µM],27%,-4%,12%
O=C(CSc1nc(-c2ccccc2)c(-c2ccccc2)[nH]1)NCc1ccco1,-10,-13,u,-19%,40µM*,-29%
Nc1nc(SCc2ccc([N+](=O)[O-])cc2)c2ncn([C@@H]3O[C@H](CO)[C@@H](O)[C@H]3O)c2n1,x,x,-9%[59 µM],x,x,x
CCOC(=O)C(C)Sc1nc2c(c(=O)[nH]c(=O)n2C)n1CCc1ccccc1 (stereo unspecified),-1,1,u,-18%,0%,-12%
COc1ccc(C2Nc3ccccc3C(=O)N2Cc2ccccc2)cc1COc1cccc(C)c1 (stereo unspecified),x,x,x,x,-12%,x
O=C1C=CC(O)(c2cc(=O)c3c(O)cc(O)cc3o2)C=C1,-18,-8,45µM*,21%,-22%,-1%
CC(=O)c1ccc(OCCCC(=O)Nc2cc(S(=O)(=O)N3CCCCC3)ccc2C)cc1,-2,-5,35µM*,21%,-10%,-7%
CCc1nnc(NC(=O)c2cc(Cl)ccn2)s1,-77*,-93*,79µM*,51%,16µM*,20µM*
CNc1ncnc2c1ncn2[C@H]1C[C@H](OP(=O)(O)O)[C@@H](COP(=O)(O)O)O1,x,x,20µM*!,x,x,x
COCCNC(=O)/C(C#N)=C/c1c(N2CCN(C)CC2)nc2c(C)cccn2c1=O,-2,-76*,14%[2.33 µM],38%,-8%,4%
COc1ccc(C(=O)O)cc1NC(=S)NC(=O)c1ccc(-c2ccc(Cl)cc2)o1,-9,-3,45µM*,-21%,u,u
COc1ccc(C(=O)Nc2cc(OC)cc3cccnc23)cc1,16,x,6%[2.33 µM],52%,5%,-7%
CC(=O)c1cc(-c2ccc(F)cc2)n(CC(=O)NCc2cccs2)c1C,-2,1,-4%,19%,9%,-28%
CC(C)CCN1C(=O)c2ccccc2C1c1nnnn1-c1ccc2c(c1)OCCO2 (stereo unspecified),-1,3,x,x,x,x
CCOC(=O)C(C)Sc1nc2c(c(=O)[nH]c(=O)n2C)n1Cc1ccc(Cl)cc1 (stereo unspecified),-3,0,11µM*,-24%,-17%,-2%
O=[N+]([O-])c1ccc(O)c2cccnc12,-10,-6,u,u,-20%,u
NC(=O)c1ccc(/C=N/O)nc1,-6,x,3.5µM*,21%,18µM*,32µM*
N#CCCN1CCN(S(=O)(=O)c2ccc(S(=O)(=O)N3CCCCCC3)cc2)CC1,0,5,-13%[59 µM],39%,0%,8%
CCN1C(=O)/C(=C2/C=Cc3ccccc3N2CC)SC1=S,-84*,x,13µM*,u,11µM*,7.9µM*
SMILES,Six1-Eya2 inh,CtBP-E1A blk,G9a inh,HP1b binding inh,JMJD2A Tudor inh,BAZ2B inh
CN(C)c1ccc(NC(=O)Cn2cc3c(n2)CCCC3)cc1,-22,-8,28µM*,u,50µM*,40µM*
C=CCN(C(=O)c1csnn1)C(C(=O)NC1CCCC1)c1ccc(OC)cc1 (stereo unspecified),3,15,-6%,11%,u,-4%
Cc1ccc(C(C)C)c(OCC(=O)Nc2ccc(N3CCN(S(C)(=O)=O)CC3)cc2)c1,-2,0,10µM*,26%,-6%,-13%
Oc1ccc(Br)cc1CN1CCCCCCC1,9,14,u,-16%,6.3µM*,50µM*
CCN(CC)CCNC(=O)c1ccc(NC(=O)c2ccc(C(=O)c3ccccc3)cc2)cc1,4,15,7.1µM*,7%,-15%,-17%
CCOc1ccc(/C=N/O)cc1,5,x,12%[12.7 µM],24%,-19%,8%
CCc1ccc2[nH]c(C(=O)N(C)c3ccc(F)cc3F)cc2c1,8,3,40µM*,27%,-13%,-12%
CCOc1ccccc1N=Nc1c(C)[nH]n(-c2ccccc2)c1=O,-12,-13,x,u,45µM*,u
COc1ccc(Nc2nc(-c3ccc4c(c3)NC(=O)CO4)cs2)cc1,-13,-7,45µM*,u,u,-26%
C#CCOCCOCCOCCNc1nc(N2CCN(C(=O)C([C@@H](C)CC)n3cc(C(N)CC(C)C)nn3)CC2)nc(N2CCN(C(=O)[C@H](CCC(=O)O)n3cc(C(N)Cc4ccc(O)cc4)nn3)CC2)n1 (stereo partly specified),-11,-11,u,55%,79µM*,u
CCOC(=O)c1ccc(NC(=O)CC2C(=O)N(c3ccc(F)cc3)C(=O)N2Cc2ccc(C)cc2)cc1 (stereo unspecified),x,x,-28%[59 µM],31%,-8%,-5%
COc1ccccc1/C=C/C(=O)NCC(=O)N/N=C(/C)c1ccc(Cl)cc1,2,x,20%,15%[57 µM],-21%,-34%
COc1ccc(/C=N/Nc2nc(-c3ccc(C)cc3)c(NC(C)=O)s2)cc1OC,4,8,x,u,-33%,u
O=C(Nc1ccc(OC(F)(F)F)cc1)c1ccc2nc[nH]c2c1,-5,x,50µM*,24%,-13%,-38%

# Screening results as filed in PubChem BioAssay.
